Compound activity (PubChem BioAssay)
This is a sample that favours compounds with a hit; in the whole collection about 6.8% have one here.
Cy5 interf NS3h – enhances or quenches Cy5 fluorescence in NS3h assay; fluorescence interference ratio at 100 µM; Cy5-dT15 DNA with NS3h, fluorescence interference; actives lie on both sides; signal over control mean, under 1 quenches; AID 720488; hit rate 6% among 16,000;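 active means compound fluorescence over control fluorescence at most 0.8, a quencher, or at least a set upper limit, an enhancer; inactive means ratio between 0.8 and the set upper limit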
HCV NS3h FP – hepatitis C NS3 helicase inhibition, primary screen | hit rate 1.6% among 16,000 | NS3h Cy5-dT15 DNA binding, fluorescence polarization | inhibition, % at 100 µM;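 active means inhibition above the average over every tested compound plus 3 SD, cut at about 40% in these data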
* hit, by the source's call.

SMILES	Cy5 interf NS3h	HCV NS3h FP
CCN(C(=O)c1ccccc1Cl)c1ccccc1	0.669*	6.8
O=C(O)CCC(=O)Nc1ccccc1-c1ccccc1	1.1	-2.9
O=C1c2ccc(-c3nc4ccccc4c(=O)o3)cc2C(=O)N1c1c[nH]c(=O)[nH]c1=O	0.997	41.3*
NC(=O)c1ccccc1Nc1ccn2c(=O)c3ccccc3nc2n1	1.02	14.1
COc1ccccc1N1CCN(C(=O)COc2ccccc2)CC1	1.01	0.0
CC1=[N+]([O-])C(C)(C)C(c2ccco2)=[N+]1[O-]	0.977	3.2
O=Cc1ccc(OC(=O)c2ccccc2I)cc1	0.698*	15.2
CCOc1ccc(NC2(c3ccccc3)C(=O)c3ccccc3C2=O)cc1	1.06	19.5
CCC(=S)/C=C1\Sc2ccc(OC)cc2N1CCCS(=O)(=O)O	1.07	5.0
Cc1nnc(C)n1/N=C\c1ccc(Cl)cc1	0.959	-9.4
O=C(NC(c1ccccc1)c1ccccc1)C(=O)c1c[nH]c2ccccc12	0.655*	15.2
NS(=O)(=O)c1ccc(N=Cc2ccc[nH]2)cc1	1.06	1.0
NS(=O)(=O)c1ccc(-c2ccc(/C=C3/C(=O)NN(c4cccc(Cl)c4)C3=O)o2)cc1	1.01	6.8
CCC(=O)N(CCC1CCOC(C)(C)C1)Cc1ccc(OC)cc1 (stereo not drawn)	1.04	-1.8
O=c1[nH]c(=O)n(-c2cccc(C(F)(F)F)c2)c(O)c1C=C1C=CC=N1	0.97	27.0
COc1ccc(CCNC(=O)c2ccc(N(Cc3ccc(Cl)cc3)S(C)(=O)=O)cc2)cc1OC	0.753*	7.7
O=C(Nc1ccccc1F)c1ccc2nccnc2c1	1.03	-0.9
O=C1N=c2ccccc2=C1c1sc(=S)n(-c2ccc(F)cc2)c1O	0.991	-5.2
Cc1ccc(COc2ccccc2C=C2C(=O)NC(=S)NC2=O)cc1	0.954	19.1
O=C(CSc1nc2ccc([N+](=O)[O-])cc2[nH]1)c1ccc(Br)cc1	0.61*	24.5
O=C(CSc1nc2ccc([N+](=O)[O-])cc2[nH]1)c1ccc2ccccc2c1	0.87	0.7
CN(C)c1ccc(C2C(=C(O)c3ccccc3)C(=O)C(=O)N2Cc2ccccc2)cc1 (stereo not drawn)	0.942	-9.5
CCCCN(CCCC)C(=O)CSc1nc2ccccc2[nH]1	0.924	19.6
CCCc1noc(-c2ccccc2Cl)n1	0.763*	2.2
Cc1ccnc(NC(=O)/C=C/c2ccc(-c3ccccc3[N+](=O)[O-])o2)c1	0.931	2.5
SMILES	Cy5 interf NS3h	HCV NS3h FP
C=CCSc1nc2ccccc2n1C(=O)C1C(C=C(Cl)Cl)C1(C)C (stereo not drawn)	0.869	12.0
COc1ccc(N2C(=O)/C(=C3/C(=O)N(Cc4ccccc4F)c4ccccc43)SC2=S)cc1	1.2*	7.4
Cc1ccc(OCC(O)Cn2c3ccccc3c3ccccc32)cc1C (stereo not drawn)	0.968	18.5
Cc1cccc(OCCNc2cc(Cl)ccc2[N+](=O)[O-])c1	0.816	14.1
CCN1C(=O)/C(=C\c2cccc(C(F)(F)F)c2)SC1=S	0.711*	10.5
Cc1cccc(NC(=O)c2ccccc2NC(=O)/C=C\c2ccco2)c1C	0.931	4.6
Cc1cccc(/C(N)=N\OC(=O)c2ccccc2Br)c1	1.12	3.3
CCC1=NN2C(=N)/C(=C/c3ccc(-c4ccc([N+](=O)[O-])cc4OC)o3)C(=O)N=C2S1	1.24*	9.1
O=c1[nH]c(/C=C\c2ccccc2Cl)c([N+](=O)[O-])c(=O)[nH]1	0.903	-9.4
Cc1ccccc1NC(=O)CSc1ccccc1	1.04	7.1
COC(=O)C1=C(C)N(c2ccc(C)cc2)/C(=C\c2sccc2C)C1=O	1.09	8.7
CS(=O)(=O)N(Cc1ccc(C(=O)Nc2ccc(Oc3ccccc3)cc2)cc1)c1ccccc1	0.974	-4.9
COc1ccc(N2C(=O)CC(Cc3ccc(Cl)cc3)C2=O)cc1 (stereo not drawn)	0.687*	21.3
COc1ccc(NC(=O)/C(C#N)=C/c2ccc(-c3ccc([N+](=O)[O-])cc3OC)o2)cc1	1.05	4.8
CCOc1ccc(-c2nnc(NC(=O)Nc3ccccc3)s2)cc1	0.738*	12.3
O=c1c2c(nc3cc(-c4ccc(Cl)cc4)[nH]n13)CCC2	1.19	29.3
COc1ccc(CSc2nnnn2C)cc1	0.962	-1.6
O=C1NC(=S)NC(=O)C1=Cc1ccccc1OCc1ccc([N+](=O)[O-])cc1	0.677*	30.0
Cc1nc2cc(-c3cccc(F)c3)nn2c(C)c1Cl	0.997	5.2
NC(=O)c1ccccc1NC(=O)c1ccccc1[N+](=O)[O-]	1.02	8.2
O=C(c1nn2c(c1Br)NC(c1cccs1)CC2C(F)(F)F)N1CCCC1 (stereo not drawn)	0.507*	15.2
CN(C)/C=C\C=C\C(=O)C1C2CC3CC(C2)CC1C3 (stereo not drawn)	0.943	8.8
Cc1nn(-c2ccc(Cl)c(Cl)c2)c(C)c1-c1cccc([N+](=O)[O-])c1	0.692*	21.3
